# This is a sample that favours compounds with a hit; in the whole collection about 3.5% have one here.
# GDH-TPI counter-1: GDH-TPI coupled enzyme inhibition counter-screen. GDH-TPI coupled enzyme counterscreen, NADH absorbance. inhibition, % at 4.8 µM. 360,000 tested, 1.2% active. AID 588335; in the data active = inhibition above about 30%
# Rv3671c inh: inhibitors of M. tuberculosis serine protease Rv3671c; P9WHR9; inhibition, % at 5.96 µM; 320,000 tested, 0.048% active; in the data active = inhibition above about 38%;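 also: extracellular domain of Rv3671c used as enzyme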
# Target sequence (P9WHR9 whole entry, looked up, the tested form may be a part): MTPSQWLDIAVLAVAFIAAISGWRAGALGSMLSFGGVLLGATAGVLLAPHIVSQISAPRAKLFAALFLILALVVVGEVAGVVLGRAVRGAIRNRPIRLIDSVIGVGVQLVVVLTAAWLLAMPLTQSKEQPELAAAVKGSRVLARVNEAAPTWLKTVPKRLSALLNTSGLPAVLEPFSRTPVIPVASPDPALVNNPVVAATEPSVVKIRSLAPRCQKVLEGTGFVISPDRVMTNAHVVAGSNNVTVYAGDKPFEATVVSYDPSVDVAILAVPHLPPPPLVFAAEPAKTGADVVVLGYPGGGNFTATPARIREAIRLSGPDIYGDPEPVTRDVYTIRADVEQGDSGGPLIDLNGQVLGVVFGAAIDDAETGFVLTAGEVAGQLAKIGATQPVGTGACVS
# Mtb FBA inh: Mtb fructose-bisphosphate aldolase inhibition. P9WQA3. purified M. tuberculosis FBA, fluorescence read-out. inhibition, % at 1 µM. 360,000 tested, 2.3% active
# UGM FP inh: blocks M. tuberculosis UGM enzyme | P9WIQ1 | purified UGM, fluorescence polarization probe displacement | inhibition, % at 10 µM | 320,000 tested, 0.06% active | AID 504406; in the data active = inhibition above about 10%, passing the limit was not always enough
# Mtb FBA inh conf: Mtb FBA inhibition, confirmed. purified M. tuberculosis FBA, fluorescence read-out. inhibition, % at 1 µM. shares compounds with Mtb FBA inh. 5,600 tested, 78% active
# GDH-TPI counter-2: GDH-TPI inhibition counter-screen for FBA inhibitors; shares compounds with Mtb FBA inh; GDH-TPI coupled enzyme counterscreen, fluorescence; inhibition, % at 1 µM; 5,600 tested, 81% active; in the data active = inhibition above about 10%
# GDH-TPI DR: GDH-TPI dose response counter-screen for Mtb FBA; shares compounds with Mtb FBA inh; GDH-TPI coupled enzyme assay, fluorescence, artifact counterscreen; IC50, µM; 170 tested, 79% active; AID 652145; call rule not given here
# A number is an active result; – = inactive; · = not tested or not shown; + = active, no number. Rule as the data show it, unless noted: active = inhibition above about 27%; inactive = the rest.
SMILES,GDH-TPI counter-1,Rv3671c inh,Mtb FBA inh,UGM FP inh,Mtb FBA inh conf,GDH-TPI counter-2,others
COc1ccc(/C=C\c2nc(O)c([N+](=O)[O-])c(=O)[nH]2)cc1O,–,–,–,–,·,·,
CCOC(=O)Nc1c2ccccc2nc2ccccc12,–,–,94.9,–,114.0,77.4,
Cc1ccc[n+](-c2[nH]c(=O)sc2/C=N/N=C(\[O-])CCn2c3ccccc3c3ccccc32)c1,–,–,–,–,·,·,
CC(=O)Nc1nc2ccc(-c3nc4ccccc4o3)cc2s1,–,–,104.8,–,92.4,75.2,
COc1ccc(CC(=O)Nc2ccc3c(C(F)(F)F)cc(=O)oc3c2)cc1OC,–,–,–,–,·,·,
COc1cccc(Nc2nc(C)cc(C)c2C(N)=O)c1,–,–,–,–,·,·,
Cc1cccn2c(=O)c3cc(C(=O)NC4CCCC4)c(=N)n(C4CCCCC4)c3nc12,–,–,67,–,–,–,GDH-TPI DR=0.77
CCC(=O)Oc1ccc2c(C)cc(=O)oc2c1C,–,–,39.3,–,93.6,95.0,
CC1(c2ccc(NC(=O)c3ccccc3F)cc2)CC1(Cl)Cl (configuration not stated),–,–,–,–,·,·,
FC(F)(F)c1ccccc1/C=N/Nc1ccccn1,–,–,–,–,·,·,
O=C(CN(Cc1ccco1)C(=O)c1ccc(F)cc1)Nc1ccccc1Br,–,–,–,–,·,·,
CC(Oc1cc2oc(=O)c3c(c2cc1Cl)CCC3)C(=O)N1C[C@H]2C[C@@H](C1)c1cccc(=O)n1C2 (some centres not stated),–,–,37,–,124,111,
CCCCN(CC)CCNC(=O)c1cc2c(=O)n(C)c3ccccc3c2s1,–,–,49,–,181,144,
O=C1NC(=O)c2cc3ccccc3cc21,–,–,36.5,–,34.4,23.9,
C=CCn1c(=O)n(CCOC)c(=O)c2sc3ccccc3c21,–,–,38,–,155,164,
O=C(NCc1cccnc1)Nc1ccccc1C(F)(F)F,–,–,–,–,·,·,
CN1CCSc2ccc(C(=O)Nc3ccc(Cl)cc3)cc21,–,–,33.2,–,–,–,
O=C(COc1cc2oc(=O)c3c(c2cc1Cl)CCCC3)N1C[C@H]2C[C@@H](C1)c1cccc(=O)n1C2,–,–,35,–,122,87,
COc1ccccc1N1CCN(C(=O)c2coc(=O)c(Br)c2)CC1,–,–,84,–,+,+,
[N-]=[N+]=NCc1cn2cccnc2n1,–,–,63,–,79,63,
Cc1cc(N/N=C2/CCCc3ccccc32)nc2ccccc12,–,–,–,–,·,·,
O=c1ccnc(SCCc2ccc([N+](=O)[O-])cc2)[nH]1,–,–,–,–,·,·,
O=C1NCCc2c1[nH]c1ccc([N+](=O)[O-])cc21,–,–,–,–,·,·,
CSc1cccc(N2C(=O)C3CCCN3C2=S)c1 (configuration not stated),–,–,–,–,·,·,
COc1cccc(/C=C/C(=O)OCC(=O)NC2CC2)c1,–,–,27.8,–,–,–,
SMILES,GDH-TPI counter-1,Rv3671c inh,Mtb FBA inh,UGM FP inh,Mtb FBA inh conf,GDH-TPI counter-2,others
O=C(NNC(=O)c1ccccc1O)c1ccc(Br)cc1,–,–,–,–,·,·,
O=C1NC(c2ccc(O)cc2)Nc2ccccc21 (configuration not stated),–,–,37,–,39,34,
O=C1NC(c2cccc(OCc3ccccc3)c2)Nc2ccccc21 (configuration not stated),–,·,42,·,168,134,
Cc1cc(C)c2nc(-c3ccccn3)cc(C(=O)NCc3cc(C)n(C)n3)c2c1,–,–,75.5,–,67.6,52.8,
Oc1ccc(-c2nc(-c3ccc(F)cc3)c(-c3ccncc3)[nH]2)cc1,–,–,–,·,·,·,
CS(=O)(=O)c1cccc(C(=O)Nc2ccccc2Cc2ccccc2)c1,–,–,58,–,48,–,
COc1cc(/C=N/NC(=O)c2cccc([N+](=O)[O-])c2)ccc1O,–,–,–,–,·,·,
O=C([C@H]1O[C@@H](n2ccc(=O)[nH]c2=O)[C@H](O)[C@@H]1O)N1CCC(F)(F)CC1,·,·,–,·,·,·,
CC(C)N(Cc1cc2ccccc2[nH]c1=O)C(=O)c1cccnc1,–,–,–,–,·,·,
COC(=O)c1ccc(CNC(=O)COC(=O)/C=C/c2cccc(OC)c2)cc1,–,·,27.5,·,167.7,156.6,
COc1ccc(C(=O)N2CCCC(C(=O)O)C2)c2ccccc12 (configuration not stated),–,–,–,–,·,·,
Cc1ccc(CNC(=O)c2ccccc2N)cc1,–,–,60,–,80,60,
CN1CCN(Cc2cn3cccnc3n2)CC1,–,–,–,–,·,·,
Cc1ccc(S(=O)(=O)NC(=O)C2(C)CCN2C(=O)COc2ccc(Cl)cc2)nc1 (configuration not stated),–,·,–,·,·,·,
S=C(Nc1ccc(-c2nc3ccccc3[nH]2)cc1)Nc1cccnc1,–,–,89,–,64,60,
COc1ccccc1C1Nc2ccccc2NC2=C1C(=O)CC(C)(C)C2 (configuration not stated),–,–,–,–,·,·,
CC(C)COC(=O)c1cc(-c2ccc(/C=N/n3cnnc3)o2)ccc1Cl,–,–,–,–,·,·,
Cc1ccsc1-c1nc(-c2ccccc2)c(-c2ccccc2)[nH]1,–,–,29,–,91,74,
Cc1oc2cc(O)ccc2c(=O)c1Oc1ccc(F)cc1,–,–,103,–,–,–,
CCc1cc(=O)oc2cc(C)cc(OC(C)C(=O)NCCN3CCOCC3)c12 (configuration not stated),–,–,44.1,–,–,–,
O=C1CCC(=O)N1c1nc2nc(-c3ccccc3)cc(-c3ccccc3)n2n1,–,–,66.5,–,89.4,62.2,
O=C(Cc1c(F)cccc1Cl)N1CCN(S(=O)(=O)c2cccc(F)c2)CC1,–,–,–,–,·,·,
FC(F)(F)c1nc2ccccc2n2c(-c3ccc(Cl)cc3)nnc12,–,–,61,–,–,–,
COc1ccc(-c2nc(-c3ccccc3)c(-c3cccs3)[nH]2)cc1OC,–,–,49,–,–,–,
CCC(C)NC(=O)c1cnn2c(C)c3c(nc12)CCCC3 (configuration not stated),–,–,46,–,+,+,
SMILES,GDH-TPI counter-1,Rv3671c inh,Mtb FBA inh,UGM FP inh,Mtb FBA inh conf,GDH-TPI counter-2,others
COc1ccc(C=C(NC(=O)c2ccccc2)C(=O)O)cc1OC,–,·,–,·,·,·,
COc1cc(C#Cc2c(-c3ccccc3OC)oc3ccccc23)cc(OC)c1,–,–,34.4,–,–,–,
O=c1[nH]c2cc3c(cc2cc1CN(Cc1ccc2c(c1)OCO2)Cc1nnnn1CC1CCCO1)OCO3 (configuration not stated),–,–,39.7,–,46.6,39.6,
CCC1(C)Cc2ccccc2-c2nc3n(c(=O)c21)CC(C(=O)O)S3 (configuration not stated),–,–,39,–,–,–,
Cc1nc(S/C(=C/c2ccc(-c3cccc(Cl)c3)o2)C(=O)O)n[nH]1,–,–,–,–,·,·,
Cc1cc(NC(=O)CSCC(=O)N2CCN(c3ccccc3)CC2)no1,–,–,–,–,·,·,

# Source: PubChem
